# NPC1 prom act: activators of NPC1 promoter | Huh7 NPC1 promoter luciferase reporter, 24 h | Potency, µM (series often up to 9.22 µM), for inactives: at the highest dose activation, usual class: activators | hit rate 2.4% among 320,000 | AID 485313; further: % of control where 0% means no effect; nearly all actives have a fitted effect of over 60% in size
#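 Readout is luciferase luminescence, reflecting NPC1 promoter activation in stably transfected Huh7 cells after 24 h compound exposure at 37 °C in reduced-serum medium with 10% FBS.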
# Rab9 promoter act: activates the Rab9 promoter; hit rate 2.8% among 320,000; Potency, µM (highest dose often 9.22 µM), inactives show top-dose activation, negative = inhibition, hits mostly activators; Huh7 Rab9 promoter-luciferase reporter, luminescence, 24 h; further: % of control where 0% means no effect; nearly all actives have a fitted effect of over 60% in size
#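 Huh7 cells stably carrying Rab9 promoter–luciferase reporter, plated 1500 cells/well, compound added after 2 h and incubated 24 h at 37 °C; luciferase luminescence then read after 10 min with detection reagent.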
# FLuc counter: counter-screen for miR-21 project: firefly luciferase inhibitors or activators; purified FLuc, Km substrates, luminescence inhibition; Potency, µM (titrated, usually from 57.5 µM), without a hit: top-dose activity change, negative = inhibition, actives largely listed as inhibitors; P08659; hit rate 6.9% among 360,000;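 further: plate controls were vehicle for no effect and reference inhibitor for full effect; nearly all actives have a fitted effect of over 55% in size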
# Target sequence (P08659 whole entry, looked up): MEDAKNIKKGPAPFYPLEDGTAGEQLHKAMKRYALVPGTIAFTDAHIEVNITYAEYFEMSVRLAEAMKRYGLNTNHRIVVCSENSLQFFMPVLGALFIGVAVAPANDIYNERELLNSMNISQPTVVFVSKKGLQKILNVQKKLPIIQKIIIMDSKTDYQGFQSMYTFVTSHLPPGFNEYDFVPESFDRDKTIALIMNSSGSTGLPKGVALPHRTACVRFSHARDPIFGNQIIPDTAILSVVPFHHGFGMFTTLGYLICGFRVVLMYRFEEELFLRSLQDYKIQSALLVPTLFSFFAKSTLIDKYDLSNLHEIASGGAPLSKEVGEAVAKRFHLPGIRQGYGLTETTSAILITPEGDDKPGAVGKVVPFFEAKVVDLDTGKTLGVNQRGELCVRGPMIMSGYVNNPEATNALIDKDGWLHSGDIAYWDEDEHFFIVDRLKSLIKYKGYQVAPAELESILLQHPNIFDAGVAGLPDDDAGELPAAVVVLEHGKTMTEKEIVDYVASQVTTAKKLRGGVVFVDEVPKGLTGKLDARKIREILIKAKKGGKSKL
#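 Purified P. pyralis luciferase, 10 nM final, with Km-level 10 uM D-luciferin and 10 uM ATP in 50 mM Tris acetate pH 7.5, 10 mM Mg acetate, 0.01% Tween-20, 0.05% BSA; 6-point qHTS titration about 60 µM downward; luminescence read.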
# KinaseGlo FLuc: Kinase-Glo luciferase inhibition (counter-screen); Q27757; Kinase-Glo luciferase, ATP luminescence, 8 min; Potency, µM (titrated, usually from 38.3 µM), for the others: top-dose activity change, negative = inhibition, most hits filed as inhibitors; hit rate 0.28% among 200,000; further: on the % scale 0 is the no-effect control and ±100 the full control effect; nearly all actives have a fitted effect of over 60% in size
#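 Kinase-Glo luciferase light output from ATP and luciferin was measured with 10 uM ATP, within the enzyme's linear range. Buffer: 50 mM imidazole pH 7.2, 50 mM KCl, 7 mM MgCl2, 0.01% Tween 20, 0.05% BSA; luminescence read after 8 min at ambient temperature.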
# SMN2 splice enh: SMN2 splice variant enhancement; Potency, µM (top dose mostly 46.1 µM), for inactives: top-dose activity change, positive = activation, most hits filed as activators; hit rate 2.8% among 210,000; HEK293 SMN2-luciferase splicing reporter, luminescence, 30-36 h; AID 1458; further: % of control where 0% means no effect; nearly all actives have a fitted effect of over 55% in size
#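 HEK293 cells carry an SMN2 minigene-luciferase reporter in which exon 7 inclusion puts luciferase in frame. Cells were seeded at 2000 cells/well, attached for 10-12 hours, then exposed to compounds for 30-36 hours at 37C before ONE-Glo luminescence.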
# ELG1 genotox: induces genotoxicity in HEK293T cells with luciferase-tagged ELG1; HEK293T ELG1-luciferase reporter, luminescence, 16 h; Potency, µM (top dose mostly 46 µM), inactives show top-dose activity change, positive = activation, actives largely listed as activators; hit rate 1.3% among 330,000; AID 504466; further: % of control where 0% means no effect; nearly all actives have a fitted effect of over 60% in size
#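 Screening used a luciferase reporter fused to human ELG1 in HEK293T cells. Luminescence was read on a CCD plate imager after 16 hr exposure and 30 min ONE-Glo incubation.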
# Active calls of the source: *; ? = inconclusive; . = not tested or not shown; [ ] = dose if it differs, or a comment. Hits are enriched below; roughly 7.3% of the tested compounds scored in any of these assays. The call rests on the fitted dose curve; in most records, active means well fitted curve in the direction sought with a large enough effect; inconclusive means small, poorly fitted or top-dose-only effect, or another doubt; inactive means no such curve, though single readings can be large; an effect the other way counts as inactive or inconclusive. Potency means the concentration at half of the fitted maximal effect.
SMILES,NPC1 prom act,Rab9 promoter act,FLuc counter,KinaseGlo FLuc,SMN2 splice enh,ELG1 genotox
COc1cccc(C2C(C(=O)Nc3cccnc3)=C(C)Nc3nc(SCc4ccccc4)nn32)c1 (centres undefined),.,.,0%,.,-3%,.
COc1ccc(C(=O)Nc2ccc(NC(=O)C3CC3)cn2)cc1,-1%,6%,?,.,.,7%
Cn1c(=O)c(=O)n(C)c2cc(S(=O)(=O)Nc3ccc(OC(F)(F)F)cc3)ccc21,-4%,-1%,1%,17%,-47%,-2%
O=C(C1CCN(S(=O)(=O)c2ccccc2)CC1)N1CCc2ccccc21,21%,?,21µM*,.,.,-3%
Cc1cc(C(=O)COC(=O)c2cccn2C)c(C)n1Cc1ccco1,0.79µM*,0.63µM*,0.6µM*,-14%,?,0.41µM*
CCOC(=O)C(=O)Nc1nnc2n1CCS2,.,.,1%,.,.,.
Cc1ccc(N(CC(=O)NCCc2ccccc2C)S(=O)(=O)N(C)C)cc1,.,.,-7%,.,0%,.
Cc1cccc(NC(=O)Cn2nc(C)c3nn(-c4ccc(Cl)cc4)c(C)c3c2=O)c1C,.,.,-2%,.,.,.
CC1=NN(c2cccc(C(=O)O)c2)C(=O)/C1=C\C=C\c1ccco1,10%,13%,2.7µM*,-4%,30%,?
CC1=C(c2ccc(C(C)C)cc2)S(=O)(=O)N=C1N1CCN(c2ccccc2F)CC1,.,.,-2%,.,.,.
COc1cccc(N2CC(NC(=O)c3ccc(S(=O)(=O)N4CCCC4)cc3)CC2=O)c1 (centres undefined),.,.,3%,.,.,.
COc1ccc(-c2cc3ccc(OC)cc3cn2)cc1,0.28µM*,0.32µM*,0.19µM*,.,.,?
CCOC(=O)c1ccc(OS(=O)(=O)c2ccccc2)c(OC)c1,2.8µM*,2.8µM*,7.6µM*,0%,11µM*,?
CCOc1ccc(NC(=O)Cn2nnc(-c3ccc(C(N)=O)cc3)n2)cc1S(=O)(=O)N1CCCC1,-3%,13%,6.7µM*,.,.,25%
O=C(CCCn1c(=O)c2sccc2n(Cc2ccc(F)cc2Cl)c1=O)NCc1ccc2c(c1)OCO2,.,.,-12%,.,-1%,.
O=C1NN(c2ccccc2)C(=O)/C1=C/c1coc2ccccc2c1=O,-3%,-8%,?,-2%,1%,16%
NCCc1nc2cccnc2n1-c1ccccc1,.,.,0%,.,.,.
COc1ccc(OCC(=O)N/N=C2\CCCc3ccccc32)cc1,8%,6%,19µM*,.,.,1%
CCOC(=O)c1c(C)oc2ncnc(Nc3cc(C)cc(C)c3)c12,.,.,1%,.,.,.
COc1ccc(NC(=O)CN2C(=O)CSC(C)C2=O)c(OC)c1 (centres undefined),-3%,0%,1%,0%,-4%,-2%
Cc1ccc(Nc2ncccc2C(=O)O)cc1C,?,?,17µM*,-5%,19%,?
N#Cc1ccsc1NC(=O)COC(=O)c1ccc(NC(N)=O)cc1,1.1µM*,?,5.4µM*,-2%,13µM*,21µM*
Cc1cc(C)c2nc(N3CCC(C(=O)NCCCN4CCCC4=O)CC3)sc2c1,-8%,-4%,?,.,.,0%
O=C(Nc1ccccc1)c1cc2n(n1)C(C(F)(F)F)CC(C1CC1)N2 (centres undefined),2.8µM*,1.8µM*,-17%,-5%,.,?
O=C(N/N=C/c1cccnc1)c1ccc2c(c1)OCO2,?,?,8.5µM*,.,.,?
COc1ccc(OC)c(/C=C2\SC(N3CCCC(C)C3)=NC2=O)c1 (centres undefined),6%,-3%,?,.,.,1%
COc1ccc(-c2noc(-c3ccc(Cl)cc3)n2)cc1,2.5µM*,?,2.1µM*,-1%,11µM*,5.6µM*
Cc1ccccc1Nc1nc(CSc2nnc(-c3ccoc3C)n2C)cs1,19%,3%,17µM*,-7%,14%,7%
Cc1cc(C)c2c(c1)NC(=O)C2(O)CC(=O)c1cccs1 (centres undefined),.,.,4%,-1%,2%,.

# Screening data (PubChem)
